According to US20040171041, “Preparation and use of single-stranded transcription substrates for synthesis of transcription products corresponding to target sequences” (published 2004):

molecular target: T1, mini-vRNAP (N4 virion RNA polymerase transcriptionally active domain, His-tagged) (Bacteriophage N4, UniProt Q859P9 SEQ:38-1143); test: filter; further one order of magnitude reduction versus -2 pairing; settings: tags: N-terminal His6 (pBAD B leader); hairpin, extended stem; ssDNA; [NONE]
T1 sequence: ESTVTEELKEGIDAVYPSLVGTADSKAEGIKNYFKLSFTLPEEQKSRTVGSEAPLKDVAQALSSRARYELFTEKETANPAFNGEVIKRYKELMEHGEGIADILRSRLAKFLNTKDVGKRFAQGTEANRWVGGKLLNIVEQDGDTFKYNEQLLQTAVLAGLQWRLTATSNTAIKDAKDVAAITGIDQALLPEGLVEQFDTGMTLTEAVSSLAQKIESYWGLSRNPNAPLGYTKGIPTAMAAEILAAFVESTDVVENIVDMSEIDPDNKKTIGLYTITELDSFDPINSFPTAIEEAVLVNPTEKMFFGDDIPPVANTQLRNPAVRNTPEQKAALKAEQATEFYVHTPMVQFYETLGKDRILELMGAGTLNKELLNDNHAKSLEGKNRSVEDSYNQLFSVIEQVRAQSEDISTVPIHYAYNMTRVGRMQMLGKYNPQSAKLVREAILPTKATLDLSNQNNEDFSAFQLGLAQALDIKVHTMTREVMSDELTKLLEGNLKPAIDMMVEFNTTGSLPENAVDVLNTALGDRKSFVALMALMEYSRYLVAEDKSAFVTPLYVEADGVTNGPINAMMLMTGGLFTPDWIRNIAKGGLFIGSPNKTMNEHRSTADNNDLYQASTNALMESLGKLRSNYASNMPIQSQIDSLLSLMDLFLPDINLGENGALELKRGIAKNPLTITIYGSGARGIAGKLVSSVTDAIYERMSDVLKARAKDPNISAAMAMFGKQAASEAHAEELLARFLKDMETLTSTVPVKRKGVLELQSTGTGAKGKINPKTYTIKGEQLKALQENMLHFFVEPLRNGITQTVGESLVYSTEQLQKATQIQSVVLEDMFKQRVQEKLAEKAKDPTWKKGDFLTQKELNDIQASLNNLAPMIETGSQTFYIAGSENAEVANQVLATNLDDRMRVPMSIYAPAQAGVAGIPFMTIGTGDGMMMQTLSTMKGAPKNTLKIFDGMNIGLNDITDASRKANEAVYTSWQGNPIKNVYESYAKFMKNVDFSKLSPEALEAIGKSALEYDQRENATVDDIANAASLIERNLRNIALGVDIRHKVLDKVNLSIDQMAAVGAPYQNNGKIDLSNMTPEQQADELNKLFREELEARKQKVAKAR
Text: To study the sequence determinants of promoter binding, 20 base-long promoter oligonucleotides, containing the wild-type vRNAP promoter P2 sequence and substituted at every position with a single 5-Iodo-dU, were used. Whenever substitutions were made in the stem, the corresponding pairing base was changed to A. These oligonucleotides were ³²P end-labeled and used to determine the enzyme's affinity for promoter DNAs by a filter binding assay and the ability to crosslink to mini-vRNAP upon UV irradiation at 320 nm.
The effect of changes in the stem length of the hairpin on the ability of mini-vRNAP to bind P2 promoter DNA was analyzed. […] The stem can be shortened by two base pairs without change in the binding affinity. […] No binding is observed if one more nucleotide is removed and the loop cannot form.

Sequence	binding signal [fold lower affinity]
TCCAAAAGAAGCGGAGCTTCTTTTG	~1000
